Data on 36 compounds can be found in PubChem BioAssay (NCI).

About 83,000 compounds went through this panel and 20% of them were active in at least one assay; those are over-represented in the sample as a whole.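 Single-concentration screen, 48 h exposure, 96-well plates. Endpoint: percent growth. Below 10 = active.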 Unmarked numbers belong to inactive results. Active and inactive are the calls of the source.

In the first assay the test system is RPMI-8226 leukemia. In words: NCI-60 one-dose screen, 48 h (100 = growth as untreated, 0 = no growth, -100 = all killed). Particulars: 10 µM unless noted.
As to `Nc1cc2nc3ccccc3sc-2cc1=O`, the growth was 45.2%. As for `C#Cc1nc(Nc2cc(C)[nH]n2)c2ccccc2n1`, the growth was -16.5% (active). Take `CCOC(=O)c1nc(Nc2cc(C)[nH]n2)c2ccccc2n1`: the growth is 114%.

With `O=C(/C=C/c1ccc(Cl)cc1)/C=C/c1cc2ccccc2[nH]c1=O`, the growth was -22.2% (active).

Consider `CCOC(=O)c1ccc2c(c1)nc(/C=C/c1ccc(Cl)cc1)n2-c1cc(C(C)(C)C)[nH]n1`, for which the growth was 52.3%.

Take `CC(=O)OCC(=O)C1CCC=CC1OC(C)=O` (stereo unspecified): the growth is 100%. Take `COc1cc(C2CC(=O)c3c(C)nn(-c4nc5ccccc5[nH]4)c3C2)cc(OC)c1OC` (stereo unspecified): the growth was 92.1%. For the compound `CC1(C)OCC2OC3(C(=O)O)OC(C)(C)OC3C2O1` (stereo unspecified), the growth was 117%.

`COc1ccc(C(=O)c2sc3nc(-c4ccccc4OC)ccc3c2N)cc1OC`: the growth is 19.7%. As for `COc1ccc(C(=O)c2sc3nc4c(cc3c2N)CCCC4)cc1OC`, the growth is 10.4%. Regarding `Cc1ccc2c(NCCCN(C)C)c3c(C)nn(C)c3nc2c1`, the growth is 27.8%. Regarding `Cc1ccc(NC(=O)c2sc3nc4c(cc3c2N)C(=O)CCC4)cc1C`, the growth was 11.4%. With `COc1c(C2CC(=O)Nc3c2cnn3Cc2ccco2)cc2c(c1OC)OCO2` (stereo unspecified), the growth was -1.94% (active).

Consider `Cc1ccn2c(-c3csc(Nc4cccc(O)c4)n3)c(C)nc2c1`, for which the growth was -4.74% (active). As to `NC(CC(=O)O)C(=O)OCc1ccccc1` (stereo unspecified), the growth was 98.7%. For the compound `O=C1Nc2ccc(Br)cc2C12CC(c1ccccc1)=NN2` (stereo unspecified), the growth is 28.3%.

Regarding `Cc1cc(Nc2nc(N3CCNCC3)nc3ccccc23)n[nH]1`, the growth was 117%. The same measure, in the same setting: with `CCc1ccccc1NC(=O)c1sc2nc3c(cc2c1N)C(=O)CCC3` the figure was 17.8%. With `CN1CCCCC1CCN1c2ccccc2Sc2ccc(Cl)cc21` (stereo unspecified), the growth was 56.5%. As for `COc1c(Cl)cc(Cl)cc1Cl`, the growth was 118%. The same measure, in the same setting: with `Cc1cc(Nc2nc(N3CCOCC3)nc3ccccc23)n[nH]1` the figure was 82.5%; with `COc1ccc(C2CC(=O)Nc3c2c(C)nn3-c2nc3ccccc3[nH]2)cc1` (stereo unspecified), 20.4%.

`COc1cc(-c2cc(-c3nc4ccc(Cl)cc4[nH]3)[nH]n2)cc(OC)c1OC`: the growth is 9.58% (active).

As for `Cc1noc(C)c1-c1cc(O)cc(C(O)c2ccccc2)c1` (stereo unspecified), the growth was 14.9%.

Take `COc1ccc(-c2nc(Nc3cc(C)[nH]n3)c3ccccc3n2)cc1`: the growth is 50.7%. Take `Cc1cc(Nc2nc(-c3cccnc3)nc3ccccc23)n[nH]1`: the growth was 98.8%.

In the case of `CC#Cc1nc2ccccc2c(=O)[nH]1`, the growth was 2.5% (active). Still for that read-out and setting: with `O=C(Nc1ccc(F)cc1)Nc1ccc(CCO)cc1` the figure was 108%; with `CCCCNC(=O)NS(=O)(=O)c1ccc(N2N=C(c3cc(C)ccc3C)CC2c2cc(OC)c(OC)c(OC)c2)cc1` (stereo unspecified), 28.3%; with `NCc1cn2cc(Cl)sc2n1`, 106%. `CCCCCCCCCCCCN1CCCC(C)C1` (stereo unspecified): the growth is 64.1%. As for `O=c1c2cccc3c(Nc4ccccn4)ccc(c32)c2nc3ccccc3n12`, the growth is 49%.

In the case of `Cc1ccc(S(=O)(=O)N(CCc2ccc(Cl)cc2)S(=O)(=O)c2ccc(C)cc2)cc1`, the growth is 76.9%.

With `CNC(=S)N/N=C/CSC/C=N/NC(=S)NC`, the growth was 63.7%. In the case of `COc1ccc(-c2c(C)noc2-c2ccc(O)cc2O)cc1`, the growth is 50.7%.

The next assay concerns OVCAR-8 ovarian. The assay is described as above. The settings on record: 10 µM unless noted.
For `Nc1cc2nc3ccccc3sc-2cc1=O`, the growth was 64.4%. `C#Cc1nc(Nc2cc(C)[nH]n2)c2ccccc2n1`: the growth was -19.2% (active). Turning to `CCOC(=O)c1nc(Nc2cc(C)[nH]n2)c2ccccc2n1`, the growth is 111%. For the compound `O=C(/C=C/c1ccc(Cl)cc1)/C=C/c1cc2ccccc2[nH]c1=O`, the growth was -11.5% (active).

Regarding `CCOC(=O)c1ccc2c(c1)nc(/C=C/c1ccc(Cl)cc1)n2-c1cc(C(C)(C)C)[nH]n1`, the growth was 38.5%. On to `CC(=O)OCC(=O)C1CCC=CC1OC(C)=O` (stereo unspecified), for which the growth is 97.2%. Take `COc1cc(C2CC(=O)c3c(C)nn(-c4nc5ccccc5[nH]4)c3C2)cc(OC)c1OC` (stereo unspecified): the growth is 25.7%.

Consider `COc1ccc(C(=O)c2sc3nc(-c4ccccc4OC)ccc3c2N)cc1OC`, for which the growth is 43.2%. The same measure, in the same setting: then `COc1ccc(C(=O)c2sc3nc4c(cc3c2N)CCCC4)cc1OC`, with 43.1%; and `Cc1ccc2c(NCCCN(C)C)c3c(C)nn(C)c3nc2c1`, with -5.26% (active); and `Cc1ccc(NC(=O)c2sc3nc4c(cc3c2N)C(=O)CCC4)cc1C`, with 31.6%. The same measure, in the same setting: with `COc1c(C2CC(=O)Nc3c2cnn3Cc2ccco2)cc2c(c1OC)OCO2` (stereo unspecified) the figure was 18%; with `Cc1ccn2c(-c3csc(Nc4cccc(O)c4)n3)c(C)nc2c1`, 40.1%; with `NC(CC(=O)O)C(=O)OCc1ccccc1` (stereo unspecified), 101%. For the compound `O=C1Nc2ccc(Br)cc2C12CC(c1ccccc1)=NN2` (stereo unspecified), the growth is 61%. Consider `Cc1cc(Nc2nc(N3CCNCC3)nc3ccccc23)n[nH]1`, for which the growth was 115%. Still for that read-out and setting: then `CN1CCCCC1CCN1c2ccccc2Sc2ccc(Cl)cc21` (stereo unspecified), with 63%; and `COc1c(Cl)cc(Cl)cc1Cl`, with 112%. In the case of `Cc1cc(Nc2nc(N3CCOCC3)nc3ccccc23)n[nH]1`, the growth was 104%. Turning to `COc1ccc(C2CC(=O)Nc3c2c(C)nn3-c2nc3ccccc3[nH]2)cc1` (stereo unspecified), the growth is 108%. In the case of `COc1cc(-c2cc(-c3nc4ccc(Cl)cc4[nH]3)[nH]n2)cc(OC)c1OC`, the growth is 3.73% (active). Take `Cc1noc(C)c1-c1cc(O)cc(C(O)c2ccccc2)c1` (stereo unspecified): the growth was 38.6%. On the same count and under the same terms, then `COc1ccc(-c2nc(Nc3cc(C)[nH]n3)c3ccccc3n2)cc1`, with 83.8%. On to `Cc1cc(Nc2nc(-c3cccnc3)nc3ccccc23)n[nH]1`, for which the growth is 80.6%. Still for that read-out and setting: with `CC#Cc1nc2ccccc2c(=O)[nH]1` the figure was 42%; with `O=C(Nc1ccc(F)cc1)Nc1ccc(CCO)cc1`, 104%; with `CCCCNC(=O)NS(=O)(=O)c1ccc(N2N=C(c3cc(C)ccc3C)CC2c2cc(OC)c(OC)c(OC)c2)cc1` (stereo unspecified), 53.2%. On to `COc1cc(C2C(C(=O)c3cccs3)=C(O)C(=O)N2CCN2CCOCC2)cc(OC)c1OC` (stereo unspecified), for which the growth is 113%. On to `NCc1cn2cc(Cl)sc2n1`, for which the growth is 105%. On the same count and under the same terms, then `O=c1c2cccc3c(Nc4ccccn4)ccc(c32)c2nc3ccccc3n12`, with 75.4%. For `COc1ccc(-c2c(C)noc2-c2ccc(O)cc2O)cc1`, the growth is 99.9%.
